Rows were chosen to be rich in hits. Some 0.69% of all compounds tested hit in one or more screens of this group.
Glioma ERSR ind: qHTS for Inducers of the Endoplasmic Reticulum Stress Response (ERSR) in Human Glioma: qHTS; U87-MG GRP78 promoter luciferase reporter, 16 h; Potency, µM, without a hit: at the highest dose activation, hits mostly activators; 420,000 tested, 0.02% active; AID 602332, 2012; note: series mostly up to about 76 µM; % of control where 0% means no effect; nearly all actives have a fitted effect of over 35% in size
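ERSR induction read as luciferase luminescence (Bright-Glo, 10 min at room temperature) in stably transfected human U87-MG glioma cells exposed to compounds for 16 h, using GRP78 as sensor.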
Vif-APOBEC3F blk: qHTS for Inhibitors of Vif-A3F Interactions: qHTS. AID 602313, 2012. HeLa A3F-eYFP + Vif (tagged APOBEC3F with the HIV-1 protein that degrades it), YFP fluorescence increase. 390,000 tested, 0.2% active. Potency, µM (series often up to 46.1 µM), for inactives: at the top dose activity, negative = active; note: % of control where 0% means no effect; nearly all actives have a fitted effect of over 65% in size
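HeLa cells stably expressing Vif plus C-terminally eYFP-tagged A3F were seeded, incubated overnight at 37 deg C, dosed with compound, incubated overnight again at 37 deg C. Yellow fluorescence (Ex 488/Em 500-530) reported blocked Vif-mediated A3F-eYFP degradation.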
Abeta rescue: qHTS for compounds that reverse cellular toxicity of Amyloid beta (A-beta) peptide in yeast: Primary Screen. yeast expressing A-beta42, growth rescue, OD600, 48 h; response scale: 0% DMSO, 100% iron-clioquinol control. Potency, µM (titrated, usually from 46.1 µM), usual class: activators. 410,000 tested, 0.063% active. AID 1347071, 2019; note: nearly all actives have a fitted effect of over 55% in size
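Yeast growth medium received pinned compounds, then yeast cells expressing toxic A-beta were added; plates incubated at 30 C for 48 hr. Growth read as absorbance at 600 nm, normalized to DMSO and equimolar FeCl3 plus clioquinol controls.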
PINK1 modulator: A Quantitative High throughput Screen to Identify Chemical Modulators of PINK1 Expression; AID 624263, 2012; PINK1 immunofluorescence, high-content cytometry, 24 h; 410,000 tested, 0.2% active; Potency, µM (series often up to 76.6 µM), without a hit: at the highest dose activation (PINK1 increase), actives largely listed as activators; active = well fitted activation curve with a large enough effect; inconclusive = small, poorly fitted or top-dose-only effect; cell line not stated here; note: % of control where 0% means no effect; nearly all actives have a fitted effect of over 65% in size
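Readout is PINK1 immunofluorescence, quantified alongside mitochondrial, cell and nuclear markers by laser-scanning microplate cytometry. Cells from a stable line were exposed to compound titrations (5 concentrations) for 24 hours, with CCCP controls.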
Vif-A3G inh: qHTS for Inhibitors of Vif-A3G Interactions: qHTS. DNA dC->dU-editing enzyme APOBEC-3G (Homo sapiens), Q9HC16. HeLa A3G-eYFP + Vif (tagged APOBEC3G with the HIV-1 protein that degrades it), YFP fluorescence, overnight. Potency, µM (series often up to 46.1 µM), for the others: top-dose activity, negative = active, most hits filed as inhibitors. 410,000 tested, 0.076% active. AID 602310, 2012; note: % is set by controls: 0 for no effect and ±100 for the full control effect; nearly all actives have a fitted effect of over 60% in size
Target sequence (Q9HC16 whole entry, looked up): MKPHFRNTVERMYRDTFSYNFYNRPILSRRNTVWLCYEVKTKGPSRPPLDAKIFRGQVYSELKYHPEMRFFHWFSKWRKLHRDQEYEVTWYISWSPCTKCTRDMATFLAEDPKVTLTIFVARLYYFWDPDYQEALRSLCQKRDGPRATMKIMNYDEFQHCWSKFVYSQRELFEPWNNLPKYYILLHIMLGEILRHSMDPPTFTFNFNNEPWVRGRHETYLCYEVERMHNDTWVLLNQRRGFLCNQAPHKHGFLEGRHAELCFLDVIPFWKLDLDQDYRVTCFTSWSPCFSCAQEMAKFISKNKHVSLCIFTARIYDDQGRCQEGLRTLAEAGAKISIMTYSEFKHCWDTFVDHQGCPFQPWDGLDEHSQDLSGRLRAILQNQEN
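HeLa cells stably expressing Vif and C-terminally eYFP-tagged A3G, seeded overnight at 37 deg C, then exposed to compound by pintool overnight at 37 deg C. Rise in yellow fluorescence (Ex 488/Em 500-530, Acumen) marks blocked Vif-driven A3G degradation.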
FUS yeast rescue: qHTS for Suppressors of FUS Proteinopathy: Primary screen using FUS-linked yeast assay. S. cerevisiae FUS-expressing, growth rescue, OD600, 24 h. Potency, µM (top dose mostly 76.6 µM), actives largely listed as activators. 390,000 tested, 0.24% active. AID 1347120, 2019;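 note: plate controls were DMSO vehicle for no effect and reference control for full effect; nearly all actives have a fitted effect of over 55% in size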
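Steps: raffinose overnight preculture; dilution to OD 0.005 in 2% galactose minimal medium; compound addition (concentration series); 24hr at 30C, 99% humidity; absorbance read at 600 nm.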
* marks the source's active call; other numbers are inactive results; i = inactive; ? = inconclusive; · = no result. Unless noted, calls come from the whole dose curve; as a rule, active = well fitted curve in the direction sought with a large enough effect; inconclusive = small, poorly fitted or top-dose-only effect, or another doubt; inactive = no such curve, though single readings can be large; an effect the other way counts as inactive or inconclusive. Potency is the fitted concentration of half-maximal effect.

SMILES | Glioma ERSR ind | Vif-APOBEC3F blk | Abeta rescue | PINK1 modulator | Vif-A3G inh | FUS yeast rescue
CN[C@H]1C[C@@H](N)[C@H](O)[C@@H](O[C@@H]2O[C@H](CO)[C@H](O)[C@@H]3O[C@]4(O[C@@H]23)O[C@H]([C@@H](N)CO)[C@H](O)[C@@H](O)[C@H]4O)[C@@H]1O | -6.8% | · | · | · | · | ·
C[n+]1c(-c2ccccc2)cc(CCCCc2cc(-c3ccccc3)[n+](C)c(-c3ccccc3)c2)cc1-c1ccccc1 | -4.0% | 1.9% | i | 31.6µM* | -5.0% | ?
O=C1C(=O)c2ccccc2-c2ccccc21 | -11.5% | -0.6% | i | -0.3% | -14.0% | i
COc1cc(CCN)c(OC)cc1Br | -2.2% | · | · | · | · | ·
Cc1ccc(N2C(=O)NC(=O)/C(=C\C=C\c3ccco3)C2=O)cc1C | -13.0% | 22.4µM* | i | -0.4% | ? | i
COc1ccc(-c2cc(-c3ccccc3)[n+](C)c(-c3ccccc3)c2)cc1 | -3.3% | 13.1% | i | ? | -0.6% | i
